Results reported in PubChem BioAssay (EPA / NIEHS).
Records with an inconclusive call do not appear. The source made the active and inactive calls. How the source made its calls, unless noted: active means hit-call score of the fitted dose curve at least 0.9, where 1 is the maximum; inactive means score below 0.9.

Columns and labels:
[1] = target: X-box-binding protein 1 (Homo sapiens) (UniProt P17861); assay: ATG_Xbp1_CIS: Attagene CIS-FACTORIAL HepG2 Assay for human X-box Binding Protein 1 (XBP1) (AID 2282972); conditions: HepG2 XBP1 cis-element reporter, Attagene multiplex; actives raise or lower the signal
How it was run: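 Read-out: fluorescent reporter mRNA fragments resolved by capillary electrophoresis after RT-PCR. Human HepG2 liver cells carried transfected cis-promoter reporter units and were exposed to chemicals for 24 hours. Gain or loss of signal fitted relative to DMSO baseline.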

[2] = target: Glucocorticoid receptor (Homo sapiens) (UniProt P04150); assay: ATG_GR_TRANS: Attagene TRANS-FACTORIAL HepG2 Assay for human Glucocorticoid Receptor (GR) (AID 2282978; active means hit-call score of the fitted dose curve at least 0.9, where 1 is the maximum;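 further: activators score as hits since higher reporter transcript over DMSO is fitted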); conditions: HepG2 Attagene TRANS GR reporter, mRNA transcription
How it was run: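 Measurement of GAL4-UAS-driven reporter mRNA in human HepG2 liver cells 24 h post-dosing, using RT-PCR with fluorescent labelling and capillary electrophoresis; the transfected constructs report exogenous NR-GAL4 chimera activity, fitted upward against DMSO.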

[3] = ATG_M_32_TRANS: Attagene TRANS-FACTORIAL HepG2 Assay for M32 Transcription Factor (Internal Marker) (AID 2282984; active means hit-call score of the fitted dose curve at least 0.9, where 1 is the maximum;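 further: transcript level of a background control reporter unit measured by RT-PCR and capillary electrophoresis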); conditions: HepG2 Attagene TRANS M32 internal marker reporter
How it was run: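 Read-out: fluorescent reporter cDNA fragments resolved by capillary electrophoresis after RT-PCR of total RNA. Transfected HepG2 cells were exposed to chemical for 24 h. Activity scored in the positive direction relative to DMSO.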

[4] = target: Nuclear receptor subfamily 4 group A member 2 (Homo sapiens) (UniProt P43354); assay: ATG_NURR1_TRANS: Attagene TRANS-FACTORIAL HepG2 Assay for human Nuclear Receptor Related Protein 1 (NURR1) (AID 2282985; active means hit-call score of the fitted dose curve at least 0.9, where 1 is the maximum); conditions: HepG2 Attagene TRANS reporter, mRNA readout
How it was run: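 Read-out: reporter mRNA induction by RT-PCR plus capillary electrophoresis with fluorescence detection, after 24 h dosing of transfected HepG2 cells. Exogenous NR-Gal4 chimera activity drives GAL4-UAS reporter; activity fitted upward versus DMSO.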

[5] = target: Transcriptional activator Myb (Homo sapiens) (UniProt P10242); assay: ATG_Myb_CIS: Attagene CIS-FACTORIAL HepG2 Assay for human Myeloblastosis (Myb) Proto-Oncogene Transcription Factor (AID 2282986); conditions: HepG2 Attagene CIS-FACTORIAL Myb reporter transcription; actives raise or lower the signal
How it was run: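 Fluorescence signals from capillary electrophoresis of RT-PCR-amplified reporter cDNA give the read-out. Cells: HepG2 transfected with multiple cis-regulated reporter units. Exposure lasts 24 hours; DMSO defines baseline for gain or loss of signal.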

[6] = target: Nuclear respiratory factor 1 (Homo sapiens) (UniProt Q16656); assay: ATG_NRF1_CIS: Attagene CIS-FACTORIAL HepG2 Assay for human Nuclear Respiratory Factor 1 (NRF1) Orphan Gene (AID 2282987); conditions: HepG2 NRF1 cis-element reporter, Attagene multiplex; actives raise or lower the signal
How it was run: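 Transcriptional reporter readout, one component of a 52-endpoint multiplexed HepG2 panel. Exposure 24 h; mRNA detected via RT-PCR and fluorescent capillary electrophoresis; fitting in both directions against DMSO.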

[7] = target: Myc proto-oncogene protein (Homo sapiens) (UniProt P01106); assay: ATG_Myc_CIS: Attagene CIS-FACTORIAL HepG2 Assay for human Myelocytomatosis (Myc) Proto-Oncogene Transcription Factor (AID 2282990); conditions: HepG2, Attagene cis-reporter transcription factor activity; actives raise or lower the signal
How it was run: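 Transiently transfected HepG2 cells bearing cis-promoter reporter units for endogenous transcription factors; 24 h exposure. Reporter mRNA measured by RT-PCR, 6-FAM primer extension, HpaI cut and capillary electrophoresis; bidirectional fit relative to DMSO.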

[8] = ATG_NF_kB_CIS: Attagene CIS-FACTORIAL HepG2 Assay for human Nuclear Factor Kappa B (NF-kB) (AID 2282991); conditions: HepG2 Attagene cis-factorial NF-kB reporter mRNA; actives raise or lower the signal
How it was run: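 HepG2, transient multi-reporter transfection, cis promoter elements (endogenous TFs). 24 h exposure. Total RNA → RT → PCR → 6-FAM label → HpaI → CE. Gain/loss vs DMSO.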

[9] = ATG_NRF2_ARE_CIS: Attagene CIS-FACTORIAL HepG2 Assay for human Nuclear Factor Erythroid 2 Related Factor 2 (NFR2) response to Antioxidant Response Elements (ARE) (AID 2282992); conditions: HepG2 Attagene ARE/NRF2 reporter, transcription factor activity; actives raise or lower the signal;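 on AC50: reporter mRNA level measured by RT-PCR and capillary electrophoresis fluorescence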
How it was run: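 Readout: reporter mRNA quantified by RT-PCR plus FAM-labelled primer extension, HpaI digestion and capillary electrophoresis, 24 h after dosing transfected HepG2 cells. Gain or loss of signal is fitted bidirectionally against DMSO baseline.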

[10] = target: Oxysterols receptor LXR-alpha (Homo sapiens) (UniProt Q13133); assay: ATG_LXRa_TRANS: Attagene TRANS-FACTORIAL HepG2 Assay for human Liver X Receptor alpha (LXRa) (AID 2282980; active means hit-call score of the fitted dose curve at least 0.9, where 1 is the maximum); conditions: HepG2 Attagene TRANS reporter, LXRa transactivation
How it was run: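 HepG2 cells transiently transfected with GAL4-UAS reporter units for chimeric NR-Gal4 proteins, exposed to chemicals for 24 h. Reporter mRNA quantified by RT-PCR and capillary electrophoresis; gain of signal fitted relative to DMSO.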

[11] = target: Oxysterols receptor LXR-beta (Homo sapiens) (UniProt P55055); assay: ATG_LXRb_TRANS: Attagene TRANS-FACTORIAL HepG2 Assay for human Liver X Receptor beta (LXRb) (AID 2282981; active means hit-call score of the fitted dose curve at least 0.9, where 1 is the maximum); conditions: HepG2 Attagene TRANS GAL4-LXRb reporter, mRNA
How it was run: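 Readout: fluorescent reporter mRNA fragments resolved by capillary electrophoresis after RT-PCR. System: transiently transfected human HepG2, exogenous LXRb-Gal4 chimera driving GAL4-UAS reporter, 24 h dosing. Activity fitted upward against DMSO baseline.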

[12] = target: Hepatocyte nuclear factor 4-alpha (Homo sapiens) (UniProt P41235); assay: ATG_HNF4a_TRANS: Attagene TRANS-FACTORIAL HepG2 Assay for human Hepatocyte Nuclear Factor 4 alpha (HNF4a) (AID 2282982; active means hit-call score of the fitted dose curve at least 0.9, where 1 is the maximum); conditions: HepG2 HNF4a transactivation reporter, mRNA readout
How it was run: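 Transient MRTU transfection of HepG2, 24 h dosing. Readout: reporter mRNA via RT-PCR + capillary electrophoresis, fluorescence; activity fit upward relative to DMSO control.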

[13] = ATG_M_06_TRANS: Attagene TRANS-FACTORIAL HepG2 Assay for M06 Transcription Factor (Internal Marker) (AID 2282983; active means hit-call score of the fitted dose curve at least 0.9, where 1 is the maximum;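 further: reporter transcript level by RT-PCR then capillary electrophoresis fluorescence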); conditions: HepG2 Attagene TRANS M06 internal marker reporter
How it was run: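 mRNA levels of a reporter transcript, quantified as FAM fluorescence on capillary electrophoresis, served as readout. HepG2 cells expressing exogenous GAL4-chimera reporter constructs were exposed for 24 h. Gain of signal over DMSO was evaluated.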

[14] = ATG_NFI_CIS: Attagene CIS-FACTORIAL HepG2 Assay for human Nuclear Factor I (NFI) (AID 2282989); conditions: HepG2 cis-regulatory reporter, NFI response element transcription; actives raise or lower the signal
How it was run: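 HepG2 cells transiently transfected with cis-element-driven multiplexed reporter transcription units, dosed for 24 h. Reporter mRNA quantified by RT-PCR, fluorescent labelling, HpaI digestion and capillary electrophoresis; bidirectional fit versus DMSO baseline.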

[15] = target: Bile acid receptor (Homo sapiens) (UniProt Q96RI1); assay: ATG_FXR_TRANS: Attagene TRANS-FACTORIAL HepG2 Assay for Farnesoid X Receptor (FXR) (AID 2282979; active means hit-call score of the fitted dose curve at least 0.9, where 1 is the maximum;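 further: hits raise reporter mRNA above DMSO so AC50 marks FXR activation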); conditions: HepG2 Attagene TRANS FXR-GAL4 reporter transcription
How it was run: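 HepG2 cells were transiently transfected with GAL4-UAS reporters driven by chimeric NR-Gal4 proteins and dosed for 24 h. Reporter mRNA was quantified by RT-PCR, fluorescent labelling, HpaI digestion and capillary electrophoresis, with gain of signal scored versus DMSO.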

Measured: AC50

Glucocorticoid receptor (Homo sapiens), sequence (P04150 whole entry, looked up, the tested form may be a part): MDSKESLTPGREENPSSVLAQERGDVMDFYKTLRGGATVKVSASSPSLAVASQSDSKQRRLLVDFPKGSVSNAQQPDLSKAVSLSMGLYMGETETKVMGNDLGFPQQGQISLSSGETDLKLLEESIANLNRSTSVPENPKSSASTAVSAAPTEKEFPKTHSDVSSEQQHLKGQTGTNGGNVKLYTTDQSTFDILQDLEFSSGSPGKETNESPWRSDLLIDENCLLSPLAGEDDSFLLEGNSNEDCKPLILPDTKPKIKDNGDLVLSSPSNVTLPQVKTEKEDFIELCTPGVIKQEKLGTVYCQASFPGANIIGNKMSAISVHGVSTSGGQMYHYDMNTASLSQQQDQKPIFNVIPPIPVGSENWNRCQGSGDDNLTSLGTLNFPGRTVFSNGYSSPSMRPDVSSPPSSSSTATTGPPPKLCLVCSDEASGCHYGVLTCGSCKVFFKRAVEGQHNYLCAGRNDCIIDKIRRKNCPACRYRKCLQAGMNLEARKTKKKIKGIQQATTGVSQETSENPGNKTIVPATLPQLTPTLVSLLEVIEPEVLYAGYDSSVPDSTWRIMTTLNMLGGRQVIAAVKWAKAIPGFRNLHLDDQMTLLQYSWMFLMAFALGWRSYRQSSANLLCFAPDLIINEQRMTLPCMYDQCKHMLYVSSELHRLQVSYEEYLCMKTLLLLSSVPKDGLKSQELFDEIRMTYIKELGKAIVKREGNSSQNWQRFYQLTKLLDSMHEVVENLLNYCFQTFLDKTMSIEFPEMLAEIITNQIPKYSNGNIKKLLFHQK
Hepatocyte nuclear factor 4-alpha (Homo sapiens), sequence (P41235 whole entry, looked up): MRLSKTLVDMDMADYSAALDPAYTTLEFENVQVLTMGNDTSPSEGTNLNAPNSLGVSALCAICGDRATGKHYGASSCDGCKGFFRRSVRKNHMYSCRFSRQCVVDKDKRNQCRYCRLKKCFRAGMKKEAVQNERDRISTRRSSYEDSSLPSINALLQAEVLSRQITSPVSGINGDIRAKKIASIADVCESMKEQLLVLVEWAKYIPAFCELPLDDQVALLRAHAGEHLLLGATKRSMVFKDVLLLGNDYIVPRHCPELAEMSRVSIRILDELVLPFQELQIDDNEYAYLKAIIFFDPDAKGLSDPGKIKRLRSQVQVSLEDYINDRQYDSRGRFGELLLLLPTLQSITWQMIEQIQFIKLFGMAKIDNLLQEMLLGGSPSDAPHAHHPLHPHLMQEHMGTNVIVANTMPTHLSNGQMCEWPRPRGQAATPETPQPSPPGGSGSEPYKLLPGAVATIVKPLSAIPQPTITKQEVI
Myc proto-oncogene protein (Homo sapiens), sequence (P01106 whole entry, looked up): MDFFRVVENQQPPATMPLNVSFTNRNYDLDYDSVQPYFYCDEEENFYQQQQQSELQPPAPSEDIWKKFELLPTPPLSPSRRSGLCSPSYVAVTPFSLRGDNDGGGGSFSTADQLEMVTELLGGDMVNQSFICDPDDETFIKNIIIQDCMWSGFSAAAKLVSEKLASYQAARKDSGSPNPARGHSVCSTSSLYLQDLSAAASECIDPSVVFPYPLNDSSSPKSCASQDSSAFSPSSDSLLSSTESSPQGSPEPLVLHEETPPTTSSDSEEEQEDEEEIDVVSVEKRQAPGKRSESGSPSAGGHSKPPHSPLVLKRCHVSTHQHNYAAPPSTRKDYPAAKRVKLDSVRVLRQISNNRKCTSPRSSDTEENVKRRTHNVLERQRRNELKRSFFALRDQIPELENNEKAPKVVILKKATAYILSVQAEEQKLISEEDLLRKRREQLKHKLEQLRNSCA
Oxysterols receptor LXR-alpha (Homo sapiens), sequence (Q13133 whole entry, looked up, the tested form may be a part): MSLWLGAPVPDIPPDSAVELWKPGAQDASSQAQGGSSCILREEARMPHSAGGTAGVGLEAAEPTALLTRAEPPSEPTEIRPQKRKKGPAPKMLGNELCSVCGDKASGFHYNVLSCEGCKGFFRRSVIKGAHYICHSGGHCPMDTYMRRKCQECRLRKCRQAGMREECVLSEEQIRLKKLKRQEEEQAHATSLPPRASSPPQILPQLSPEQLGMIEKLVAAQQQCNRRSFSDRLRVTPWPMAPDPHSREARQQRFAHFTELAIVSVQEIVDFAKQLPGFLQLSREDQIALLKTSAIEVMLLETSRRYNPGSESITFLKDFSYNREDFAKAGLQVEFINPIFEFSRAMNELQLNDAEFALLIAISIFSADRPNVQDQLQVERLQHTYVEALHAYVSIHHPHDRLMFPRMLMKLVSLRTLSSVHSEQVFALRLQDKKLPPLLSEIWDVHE
Bile acid receptor (Homo sapiens), sequence (Q96RI1 whole entry, looked up, the tested form may be a part): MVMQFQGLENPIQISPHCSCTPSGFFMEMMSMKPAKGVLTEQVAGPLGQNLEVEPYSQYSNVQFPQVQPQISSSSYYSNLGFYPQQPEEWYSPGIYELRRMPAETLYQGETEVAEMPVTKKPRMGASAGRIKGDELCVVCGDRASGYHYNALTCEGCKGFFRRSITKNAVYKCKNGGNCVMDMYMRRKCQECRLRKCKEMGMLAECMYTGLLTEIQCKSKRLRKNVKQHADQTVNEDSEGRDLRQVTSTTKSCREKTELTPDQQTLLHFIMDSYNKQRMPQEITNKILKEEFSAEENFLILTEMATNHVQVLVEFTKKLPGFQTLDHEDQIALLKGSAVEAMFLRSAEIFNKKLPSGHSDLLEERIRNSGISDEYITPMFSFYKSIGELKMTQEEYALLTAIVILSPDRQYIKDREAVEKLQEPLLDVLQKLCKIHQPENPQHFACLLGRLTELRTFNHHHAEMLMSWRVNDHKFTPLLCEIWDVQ
Transcriptional activator Myb (Homo sapiens), sequence (P10242 whole entry, looked up): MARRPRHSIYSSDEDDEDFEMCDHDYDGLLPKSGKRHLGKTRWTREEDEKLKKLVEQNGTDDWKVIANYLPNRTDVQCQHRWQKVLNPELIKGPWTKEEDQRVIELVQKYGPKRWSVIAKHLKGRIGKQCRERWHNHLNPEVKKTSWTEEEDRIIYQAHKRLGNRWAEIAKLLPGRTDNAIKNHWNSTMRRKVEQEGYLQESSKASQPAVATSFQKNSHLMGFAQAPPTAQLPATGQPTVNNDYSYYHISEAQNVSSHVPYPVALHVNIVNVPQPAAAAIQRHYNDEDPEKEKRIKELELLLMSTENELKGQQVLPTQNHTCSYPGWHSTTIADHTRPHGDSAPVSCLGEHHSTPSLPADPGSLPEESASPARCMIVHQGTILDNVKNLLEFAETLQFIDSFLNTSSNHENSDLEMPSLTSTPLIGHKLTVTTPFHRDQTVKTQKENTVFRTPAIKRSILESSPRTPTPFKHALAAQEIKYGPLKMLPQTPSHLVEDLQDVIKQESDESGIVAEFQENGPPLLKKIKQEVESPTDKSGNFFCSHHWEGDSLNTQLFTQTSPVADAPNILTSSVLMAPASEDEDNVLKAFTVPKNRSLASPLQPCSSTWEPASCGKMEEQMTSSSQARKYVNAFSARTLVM
X-box-binding protein 1 (Homo sapiens), sequence (P17861 whole entry, looked up, the tested form may be a part): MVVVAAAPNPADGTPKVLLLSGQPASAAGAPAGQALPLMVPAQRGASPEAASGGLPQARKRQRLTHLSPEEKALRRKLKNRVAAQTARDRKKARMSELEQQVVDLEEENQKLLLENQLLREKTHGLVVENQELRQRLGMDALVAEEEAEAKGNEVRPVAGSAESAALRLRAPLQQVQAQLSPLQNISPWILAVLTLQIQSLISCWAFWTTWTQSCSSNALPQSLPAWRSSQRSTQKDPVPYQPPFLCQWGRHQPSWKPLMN
Nuclear respiratory factor 1 (Homo sapiens), sequence (Q16656 whole entry, looked up): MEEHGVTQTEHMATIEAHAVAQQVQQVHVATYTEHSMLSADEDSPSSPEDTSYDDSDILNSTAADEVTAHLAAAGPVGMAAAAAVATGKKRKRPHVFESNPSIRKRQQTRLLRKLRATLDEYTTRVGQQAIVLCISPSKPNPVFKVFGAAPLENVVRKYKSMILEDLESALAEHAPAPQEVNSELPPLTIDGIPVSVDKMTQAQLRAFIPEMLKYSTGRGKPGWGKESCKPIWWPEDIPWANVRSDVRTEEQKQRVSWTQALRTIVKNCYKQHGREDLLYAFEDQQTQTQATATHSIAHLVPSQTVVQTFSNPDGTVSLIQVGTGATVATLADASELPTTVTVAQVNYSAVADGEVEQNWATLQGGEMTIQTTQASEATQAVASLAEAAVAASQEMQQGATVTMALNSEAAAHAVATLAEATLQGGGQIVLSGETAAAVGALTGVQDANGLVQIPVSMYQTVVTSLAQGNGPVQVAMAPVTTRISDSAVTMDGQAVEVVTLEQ
Nuclear receptor subfamily 4 group A member 2 (Homo sapiens), sequence (P43354 whole entry, looked up, the tested form may be a part): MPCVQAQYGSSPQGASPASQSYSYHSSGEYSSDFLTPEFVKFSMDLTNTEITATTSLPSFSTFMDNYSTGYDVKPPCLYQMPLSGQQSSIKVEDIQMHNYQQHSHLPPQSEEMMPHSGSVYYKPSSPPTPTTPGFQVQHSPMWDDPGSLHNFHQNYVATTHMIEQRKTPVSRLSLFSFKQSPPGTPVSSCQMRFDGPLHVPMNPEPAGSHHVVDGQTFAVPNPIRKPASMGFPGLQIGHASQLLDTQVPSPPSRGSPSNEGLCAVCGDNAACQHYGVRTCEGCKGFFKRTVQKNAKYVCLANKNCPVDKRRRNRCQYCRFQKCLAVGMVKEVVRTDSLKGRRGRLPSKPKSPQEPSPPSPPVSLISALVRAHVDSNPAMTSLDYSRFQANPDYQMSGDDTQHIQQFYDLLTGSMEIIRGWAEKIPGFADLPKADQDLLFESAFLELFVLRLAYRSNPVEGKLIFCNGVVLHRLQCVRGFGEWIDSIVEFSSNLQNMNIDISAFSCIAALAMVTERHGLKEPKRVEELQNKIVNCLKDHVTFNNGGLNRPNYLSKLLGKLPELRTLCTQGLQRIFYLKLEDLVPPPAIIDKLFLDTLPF

ClCCCCl
inactive: [1] | [2] | [3] | [4] | [5] | [6] | [7] | [8] | [9]

O=CCCl
active: [1] 24.7 µM | [6] 25.5 µM | [7] 24.5 µM | [9] 23.6 µM
inactive: [10] | [11] | [12] | [13] | [3] | [4] | [5] | [14]

CCN(CC)C(=O)C(Cl)=C(C)OP(=O)(OC)OC
inactive: [1] | [2] | [12] | [13] | [3] | [6] | [14] | [7]
active: [9] 38.6 µM

Clc1ccc(C(Cl)(Cl)Cl)cn1
inactive: [1] | [2] | [12] | [5] | [6] | [7] | [8] | [9]

CCOC(=O)c1ccccc1S(=O)(=O)NC(=O)Nc1nc(Cl)cc(OC)n1
inactive: [1] | [2] | [12] | [13] | [3] | [4] | [5] | [6] | [14] | [7] | [8] | [9]

Oc1c(Cl)cc(Cl)cc1Cl
inactive: [1] | [7]

Nc1ncn[nH]1
inactive: [1] | [13] | [5] | [6] | [14] | [7] | [9]

Cc1ccc2nc3sc(=O)sc3nc2c1
inactive: [2] | [10] | [11] | [4] | [14] | [8]
active: [1] 6.96 µM | [12] 6.47 µM | [5] 25 µM | [6] 12.2 µM | [7] 6.38 µM | [9] 4.06 µM

O=S1OC[C@@H]2[C@H](CO1)[C@]1(Cl)C(Cl)=C(Cl)[C@@]2(Cl)C1(Cl)Cl (stereo partly specified)
inactive: [2] | [15] | [13] | [5] | [6] | [14] | [7] | [8] | [9]
active: [1] 100 µM

O=C(NC(=O)c1c(F)cccc1F)Nc1cc(Cl)c(F)c(Cl)c1F
inactive: [1] | [12] | [13] | [5] | [6] | [14] | [7] | [8] | [9]

c1cc[c]([Sb]([c]2ccccc2)[c]2ccccc2)cc1
active: [9] 70.3 µM
inactive: [1] | [2] | [15] | [12] | [13] | [6] | [14] | [7]

CCOCn1c(-c2ccc(Cl)cc2)c(C#N)c(Br)c1C(F)(F)F
inactive: [2] | [10] | [11] | [12] | [3] | [4] | [6] | [9]
active: [1] 2.71 µM | [5] 78.8 µM | [14] 48.7 µM | [7] 150 µM

CCNc1nc(NCC)nc(SC)n1
inactive: [1] | [2] | [12] | [13] | [5] | [6] | [7] | [8] | [9]

CC(C)(C1CCC(O)CC1)C1CCC(O)CC1 (stereo unspecified)
inactive: [1] | [10] | [11] | [13] | [5] | [6] | [14] | [7] | [8]

C1CCC(C2CCCCC2)CC1
active: [9] 23.8 µM
inactive: [1] | [15] | [10] | [11] | [13] | [5] | [6] | [14] | [7] | [8]

O=C(CCl)Nc1ccccc1
active: [1] 22 µM | [5] 100 µM | [6] 35.2 µM | [9] 2.21 µM
inactive: [10] | [11] | [12] | [13] | [3] | [4] | [7]

Oc1ccc(Cc2ccc(O)cc2)cc1
inactive: [1] | [2] | [10] | [12] | [3] | [5] | [6] | [14] | [7] | [8]
active: [9] 100 µM

O=S1(=O)OC(c2cc(Br)c(O)c(Br)c2)(c2cc(Br)c(O)c(Br)c2)c2ccccc21
inactive: [1] | [15] | [4] | [5] | [6] | [14] | [7]
active: [8] 93 µM | [9] 60.1 µM
